# In PMC12136788:
# Positions count from the first letter of the chain named. Over roughly 24,000 sequences, “enrichment r” has its median near 0.99; the highest 2% begin near 3.7. Shown is part of a subset that was picked to be rich in the highest values.
# B1: chr16:45382771:45382772:-_ENSMUSG00000022661_ENSMUST00000163230|mus_mus|mus_mus_mus_hu_True|8_48 (ssRNA)
# RNA: GGGAGUUCUACAGUCCGACGAUCCUGGGUCAUGUUAUAAGACAAAUGGACAGGGAGGGCAUGCUUCUCAAAAAAUGUGAGCUAUUGACUAAGACUAACAAUAUUUAUCUAGCUAUAAAAAUAAGUUUUAAAUGGACGUUAAGACAACAGAGGAUUGAGCAUCA
# B2: chr16:45382771:45382772:-_ENSMUSG00000022661_ENSMUST00000163230|mus_mus|mus_mus_mus_hu_True|8_8 (ssRNA)
# RNA: B1 RNA with A87U
# B3: chr16:45382771:45382772:-_ENSMUSG00000022661_ENSMUST00000163230|mus_mus|mus_mus_mus_hu_True|8_38 (ssRNA)
# RNA: B1 RNA with A87U, U105G, A106C
# B4: chr16:45382771:45382772:-_ENSMUSG00000022661_ENSMUST00000163230|mus_mus|mus_mus_mus_hu_True|8_108 (ssRNA)
# RNA: B1 RNA with G27A, C30G, A31U, G33A, A36G, A87U
# B5: chr14:62207507:62207508:+_ENSG00000100644_ENST00000337138|hu_mus|FALSE|FALSE (ssRNA)
# RNA: GGGAGUUCUACAGUCCGACGAUCUGACAACUGAUCAAAGGAACGUAACUGGAAAUCAUCAUCCAUUGGGAUAUAGGGAGCCAGCAUCUCCAAAUCUAAAUCAGUGUCCUGAGUUGAAAAUGGAUUCUUUGCCUCUGUGUCUUCCAACAGAGGAUUGAGCAUCA
# B6: chr9:95013113:95013114:-_ENSG00000196305_ENST00000443024|hu_hu|hu_hu_hu_mus_False|28_58 (ssRNA)
# RNA: GGGAGUUCUACAGUCCGACGAUCCUCAGUCAGAAAGGGCGUGUAAGGGGCCAUCAGUCUGCACAGAGAAAGCAGGACACUAAACAAUGUCUCCAGAGCCAUGACACAAUCCUCCAUCCCACUCUCACCCUUUAACCUCCUCCUCAACAGAGGAUUGAGCAUCA
# B7: chr9:14812383:14812384:-_ENSMUSG00000031934_ENSMUST00000164273|mus_mus|FALSE|FALSE (ssRNA)
# RNA: GGGAGUUCUACAGUCCGACGAUCAUAGCUCAAGUAGAUACAUGCCAACAGUAUAACCACAAAUGUCACCAGCCGGCAGCUAAUGUAUUUCAUGAUUAAAUGACUAGAGUUCUUUUUUGUCUUCAAGUACUGCUCCACGAUUGGCAACAGAGGAUUGAGCAUCA
# B8: chr5:128448638:128448639:+_ENSG00000066583_ENST00000173527|hu_mus|hu_hu_hu_mus_False|48_58 (ssRNA)
# RNA: GGGAGUUCUACAGUCCGACGAUCGGCACUCGCCUUAAUUAGGUUCUGAAUUUCCUUGAACUUCGGGUGGUCUUUGUCAGCUACCAGCUGAAGCAGAACAGCCUCACUAGUGGUCACGAUGAUCCCAGUGCGGGCAAGACGCUCCAACAGAGGAUUGAGCAUCA
# B9: chr10:121347744:121347745:-_ENSG00000151923_ENST00000436547|hu_mus|FALSE|FALSE (ssRNA)
# RNA: GGGAGUUCUACAGUCCGACGAUCCGAUCUGACUGAAUAACUGAAGAAUAAGGACUUCUGUCACAUCUCUGGAGAGGUUACCUACGUAUAGAGUCCGGGGCUGUCCGUCGUCUUCCAUCAUGGUGGGUGCGACGGAGUGAUCCCCAACAGAGGAUUGAGCAUCA
# B10: 89385701_89385821_685_3pUTR_ENSMUSG00000031652_ENSMUST00000034074|mouse|control|control (ssRNA)
# RNA: GGGAGUUCUACAGUCCGACGAUCUCUGCGUGGGCUUCAACAAACUGUCUGAAUUCCCGUUUGAUUUCCGACUCUCUCUGAUUACUGGGGAGGUUCUCGUUGCUCUCAAAGAGCUUCACAAACUGCUGAAUGUGACUCCUGGCCCAACAGAGGAUUGAGCAUCA
# B11: chr1:130171486:130171487:+_ENSMUSG00000026353_ENSMUST00000027592|perfect_dup|FALSE|FALSE (ssRNA)
# RNA: GGGAGUUCUACAGUCCGACGAUCUGACGAUGUUACUCUCACUGAAGUCUGUGUGGGAGGCGGAUUACUAAACAAGAAAUUGCUAAUUAAUCUCCAGAUGGCAAGGAAUGGAUAAAGCACUGUUCCCAACAAGGUCCAAAUGUCCAACAGAGGAUUGAGCAUCA
# B12: chr19:16212804:16212805:+_ENSG00000167460_ENST00000300933|hu_mus|hu_hu_hu_mus_False|8_88 (ssRNA)
# RNA: GGGAGUUCUACAGUCCGACGAUCAACAAUUCUGGAGUGAAGGAAAGCAUCAAGGAUGAACAGCAUUAAAGCUCAGUCAGAAGGCACAUGGGCAACAAUGAUCACCCCAGCAUUCUCGCUUGGAAUGUGCUUGAGAAAUCUGUUCAACAGAGGAUUGAGCAUCA
# B13: chr12:16048344:16048345:+_ENSG00000023734_ENST00000419869|hu_hu|hu_hu_hu_mus_True|8_8 (ssRNA)
# RNA: GGGAGUUCUACAGUCCGACGAUCAGAUCGUCCAUAAGUAAUAACCAAAAUCUCUCCUUCAGGAAUAUACUCCAUGCUGCUAACAGACAUAUUAAAAUUCAGAGAUUUCACUUCUGUCAUUGUGGCAUGAUCCCAAAGCCGAACCAACAGAGGAUUGAGCAUCA
# B14: chr1:130171486:130171487:+_ENSMUSG00000026353_ENSMUST00000027592|perfect_dup|FALSE|FALSE (ssRNA)
# RNA: GGGAGUUCUACAGUCCGACGAUCUGUGGAUGUGGCUCUUGCUGAAGUCUGUGCAGGAGGAGGAUUGCUAAAUAAAAAAUUGCUAAUUAAUCUCCAUAUGGCCAGGAAUGGAUAAAGCACCGUCCCCAGUAAUGUCCAAAUGUCCAACAGAGGAUUGAGCAUCA
# B15: chr1:130171486:130171487:+_ENSMUSG00000026353_ENSMUST00000027592|perfect_dup|motif|central (ssRNA)
# RNA: B14 RNA with U83G, A84G
# B16: chr1:130171486:130171487:+_ENSMUSG00000026353_ENSMUST00000027592|perfect_dup|motif|central (ssRNA)
# RNA: B11 RNA with U83G, A84G
# B17: chrX:102931482:102931483:-_ENSG00000123562_ENST00000441076|hu_hu|FALSE|FALSE (ssRNA)
# RNA: GGGAGUUCUACAGUCCGACGAUCAAUUGCAUCUACAUUUUUCUUGGCAGGGAGUUGAAACAGCUGCUUCUGCCUGGUAACUAAGUCCCAGUCCUCAACAAGCCAUGGUUUUAAUUCUUCAGGAAUCUUCACUUUAACCUCCAUCAACAGAGGAUUGAGCAUCA
# B18: chr4:131761308:131761309:-_ENSMUSG00000040025_ENSMUST00000102570|mus_mus|motif|central (ssRNA)
# RNA: GGGAGUUCUACAGUCCGACGAUCGCUGACUGUCCAUCAAUCAUGGCUCCACCUAAGGAGCUGGGUGCAUAAGCGUAAUUGCGGCGGUAUCCAGAGCUUUGAGUAGACUGUCCCUGAGAACUGUUAUUUCCCCAUGCUGAGAAGCAACAGAGGAUUGAGCAUCA
# B19: chr17:15081082:15081083:+_ENSMUSG00000050088_ENSMUST00000052691|mus_mus|motif|central (ssRNA)
# RNA: GGGAGUUCUACAGUCCGACGAUCUGCUCCAGCAUAUUCAAGGGAUCAGAAGAGAAUUUCAAGCACCAGUUUCAAAAUGCGGAUCAAUAUCGUCCAGAGAACUGAUUCCUCCUCUUGGGCUGCCUCUUCUGGAGCGUAAGCCUGCAACAGAGGAUUGAGCAUCA
# B20: chr14:14948730:14948731:-_ENSMUSG00000021737_ENSMUST00000022256|mus_mus|FALSE|FALSE (ssRNA)
# RNA: GGGAGUUCUACAGUCCGACGAUCAAAAACUGAAUAACGGCAUUCAUAGAGAGAAAACAGAUACUGCCGAACUGCUGGAAGACUGUGCAACACUUCAAGGAUCUCUGCCCCUUUAAUGACCUUUUCCCUGAGGUCCGGCCUUUCCAACAGAGGAUUGAGCAUCA
# B21: chr15:76909541:76909542:-_ENSMUSG00000033565_ENSMUST00000166610|perfect_dup|motif|central (ssRNA)
# RNA: GGGAGUUCUACAGUCCGACGAUCCAACAUGAUCAAUAAUUUAUACACAUGGAGAGUAAUACAAAAAAUAAUGAAUAAAAGCGGAAGAUCUAACUACUCAACCUUCACAAUUCCAGCUACUUGAUAAUAGGAGUAACCCAAUGACAACAGAGGAUUGAGCAUCA
# B22: chr18:2804189:2804190:+_ENSG00000101596_ENST00000320876|hu_hu|FALSE|FALSE (ssRNA)
# RNA: GGGAGUUCUACAGUCCGACGAUCCAAUGCCUUGGAUUUAAAACAUGACUCCUUCUUGAUACAAUGAAUUAUAAAAGCAAACUAGUUCCACAUAUUAAUUAUACGUUCAAGUCUAGUUCCUAAAAAGUCAUUUCUCUUUAACCUCAACAGAGGAUUGAGCAUCA
# B23: chr15:76909541:76909542:-_ENSMUSG00000033565_ENSMUST00000166610|perfect_dup|FALSE|FALSE (ssRNA)
# RNA: B21 RNA with G82U, G83A
# B24: chr2:47387792:47387793:-_ENSG00000143933_ENST00000272298|hu_hu|hu_hu_hu_mus_True|28_38 (ssRNA)
# RNA: GGGAGUUCUACAGUCCGACGAUCUAAGGACAAUGACAGUAAGAUAAGGGAAGAAAACAUGGAGGAAUGAAGUCCUAAUUACUAUACAUGCAUAUUUUUUUGACAGUAGGGAGAAACACCUUUUACAGAUAAGUUACAAACAAACAACAGAGGAUUGAGCAUCA
# Molecular target: T1, UNK ZnF1-3 (human, UniProt Q9C0B0 31-174)
# T1 sequence: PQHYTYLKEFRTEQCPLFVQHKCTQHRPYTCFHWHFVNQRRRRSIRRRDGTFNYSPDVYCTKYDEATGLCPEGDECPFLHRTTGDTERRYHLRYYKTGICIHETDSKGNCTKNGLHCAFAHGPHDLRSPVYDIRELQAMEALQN
# Experiment: nsRBNS (natural sequence RNA bind-n-seq); RBNS binding buffer (assumed for nsRBNS): 25 mM Tris pH 7.5, 150 mM KCl, 3 mM MgCl2, 0.01% Triton X-100, 500 ug/ml BSA, 20 U/ml SUPERase-In, 4 C; UNK is unkempt and MSI1 is Musashi-1; names of the RNAs are library labels; protein concentration not given here; high values mean tight binding
row,Binder,binding signal
1,B1,5.59 enrichment R
2,B2,3.98 enrichment R
3,B3,3.88 enrichment R
4,B4,3.42 enrichment R
5,B5,1.17 enrichment R
6,B6,1.38 enrichment R
7,B7,0.953 enrichment R
8,B8,0.822 enrichment R
9,B9,0.644 enrichment R
10,B10,0.876 enrichment R
11,B11,4.56 enrichment R
12,B12,1.57 enrichment R
13,B13,1.38 enrichment R
14,B14,4.56 enrichment R
15,B15,3.3 enrichment R
16,B16,3.3 enrichment R
17,B17,1.04 enrichment R
18,B18,1.17 enrichment R
19,B19,1.62 enrichment R
20,B20,1.41 enrichment R
21,B21,8.91 enrichment R
22,B22,1.05 enrichment R
23,B23,6.42 enrichment R
24,B24,1.79 enrichment R
